# Assay results from PubChem BioAssay AID504861 (Broad Institute, 2011).
# About 290 (24%) of roughly 1,200 compounds were called active. Roughly 3% stayed inconclusive and do not appear here.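 How the source made its calls: active means compounds lowering cell viability signal with fitted half-maximal concentration at most ten times their highest tested concentration; inconclusive means flat fit with 30 to 70% signal loss, or poor fit; inactive means the rest.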 A selection follows. Measured potencies and affinities stand elsewhere.
# Assay: HEK293T cell viability reduction, dose response, cytotoxicity control for LMP1 NF-kB inhibitor project, CellTiter-Glo luminescence, cherry-picks (AID 504861)
# Settings: CellTiter-Glo ATP luminescence, 48 h; series mostly up to 26 µM
row,SMILES,outcome
1,Cc1cc2cc(CN(Cc3ccco3)S(=O)(=O)c3c(C)ccc4nsnc34)c(=O)[nH]c2cc1C,inactive
2,CCCN(CC)c1ncnc2[nH]ncc12,inactive
3,COc1ccc(/C=N/Nc2cc(OC)ncn2)cc1,inactive
4,CN(C)c1ccc(C=Cc2ccnc3c(O)cccc23)cc1,inactive
5,COc1ccc(CC(C)NCC(O)c2ccc(O)c(NC=O)c2)cc1 (stereo not given),inactive
6,COc1ccc(-n2c(SCC(=O)Nc3ccc4c(c3)OCO4)nc3c(c2=O)SCC3)cc1,inactive
7,CCOCCCn1cnc2c3cc(F)ccc3n(C)c2c1=O,inactive
8,CC(C)(C)n1nc(-c2ccc(Cl)cc2)c2c(N)ncnc21,inactive
9,CCc1ccc(/C=C2\SC(=S)N(CCCC(=O)NC3=NCCS3)C2=O)cc1,inactive
10,CCOc1cc(/C=C2/C(=N)N3N=C(CC)SC3=NC2=O)ccc1OC(=O)c1ccco1,inactive
11,COc1ccc(-c2cc(C(=O)N3CCCC3)no2)cc1,inactive
12,O=Cc1ccc(-c2cccs2)s1,inactive
13,COC(=O)c1ccc(CSc2nc3c(c(=O)n2-c2ccc(C)cc2)SCC3)o1,inactive
14,Cc1ccc(-n2cc(C(=O)c3ccccc3O)cn2)cc1,inactive
15,COc1ccc(C(=O)N=c2nc3ccccn3s2)cc1,inactive
16,CC(=O)c1cc(C(=O)Nc2ccc(C(=O)O)cc2)oc1C,inactive
17,COc1ccc(NC(=O)/C(C#N)=C/c2cc(C)n(-c3ccc(N4CCOCC4)c([N+](=O)[O-])c3)c2C)cc1,inactive
18,CCOC(=O)c1c(CSc2nc(C)cc(C)c2C#N)n(C)c2cc(Br)c(OC(C)=O)cc12,inactive
19,Cc1nc(SCC(=O)c2cccc([N+](=O)[O-])c2)n[nH]1,inactive
20,CCOc1ccc(Nc2ncnc3ccc([N+](=O)[O-])cc23)cc1,inactive
21,CC(NC(=O)CNC(=O)OCc1ccccc1)C(=O)N1CC(O)CC1C(=O)OCc1ccccc1 (stereo not given),inactive
22,CC(C)(C)OC(=O)N1Cc2ccccc2C[C@H]1C(=O)NCC(=O)Nc1ccc2c(c1)OCCO2,inactive

row,SMILES,outcome
1,COc1ccc(-n2cnc3c(cnn3CCC#N)c2=N)cc1,inactive
2,Cc1ccn2c(c1)nc(=S)n2C(=O)c1ccccc1,inactive
3,COc1ccc(NC(=O)c2cc3c(CO)cnc(C)c3oc2=Nc2cccc(F)c2)c(OC)c1,inactive
4,N#Cc1c(Nc2ccccc2)sc(C(=O)c2ccc(F)cc2)c1N,inactive
5,C=CCn1c(SCc2csc(C)n2)nc2sc3c(c2c1=O)CCCC3,inactive
6,CCn1c2ccccc2c2cc(/C=N/n3cn[nH]c3=S)ccc21,inactive
7,O=C1CC(c2cccs2)Cc2nc(NC(=O)C3CC3)ncc21 (stereo not given),inactive
8,CC(=O)O[C@]1(C(C)=O)CC[C@H]2[C@@H]3C=C(C)C4=CC(=O)CC[C@@H]4[C@H]3CC[C@@]21C,inactive
9,Cc1ccc(-c2cc(C(=O)N/N=C/C=C/c3ccco3)c3ccccc3n2)cc1C,inactive
10,Cc1ccc(C(=O)NCC(=O)N(C)Cc2cccc(F)c2)s1,inactive
11,Cn1cccc1/C=N/n1c(-c2ccc(Cl)cc2Cl)n[nH]c1=S,inactive
12,CCn1nnc2cc(C(=O)NCCc3ccccc3F)ccc21,inactive
13,O=C(Nc1cccc(C(=O)O)c1)Nc1ccccc1Cl,inactive
14,O=C(NCCc1cn2ccccc2n1)C1CCCCC1,inactive
15,Cc1ccc(C)c(Cn2c(O)c(N=NC(=S)Nc3ccccc3F)c3ccccc32)c1,inactive
16,N#CC1=C(N)C(C#N)(C#N)C(c2cccnc2)C2CC(c3ccccc3)CC=C12 (stereo not given),inactive
17,Cc1nc(C)n(C(C)CNC(=O)c2ccco2)n1 (stereo not given),inactive
18,O=C(O)c1ccccc1Nc1cccc(OCc2ccc3ccccc3n2)c1,inactive
19,CCCC(=O)NCCCc1nc2ccccc2n1C,inactive
20,O=C(O)c1cc(=O)c2c(OCC(O)COc3cccc4oc(C(=O)O)cc(=O)c34)cccc2o1,inactive
21,COc1ccc(-n2c(C)c([N+](=O)[O-])c3ccc(O)c(CN(C)C)c32)cc1,inactive
22,COc1ccc(Cl)cc1NC(=O)CN(C)S(=O)(=O)c1cccs1,inactive

row,SMILES,outcome
1,OCCN(CCO)CC(O)COCCC12CC3CC(CC(C3)C1)C2 (stereo not given),inactive
2,O=C(Nc1ccc2c(c1)nc1n2CCSC1)c1ccco1,inactive
3,Cc1ccc(/C=C/c2nc3ccccc3c(=O)[nH]2)cc1,inactive
4,CCn1c(/C=C/c2ccc([N+](=O)[O-])o2)nc2ccccc2c1=O,inactive
5,COc1ccccc1-c1ccccc1C1=CC(=O)CC(C)(C)C1=O,inactive
6,COc1ccc(/C=C2\N=C(C)OC2=O)cc1[N+](=O)[O-],inactive
7,Brc1cccc(-c2cnco2)c1,inactive
8,O=c1[nH]c(=O)n([C@H]2C[C@H](O)[C@@H](CO)O2)cc1C(F)(F)F,inactive
9,O=c1c2c(nc3c(-c4cccc(Br)c4)c[nH]n13)CCCC2,inactive
10,CC(C)C(=O)Nc1ccc(C(=O)N/N=C/c2cc(Br)cc(Br)c2O)cc1,inactive
11,Clc1ccc(-c2cn3nc4c(nc3n2)CCCC4)cc1,inactive
12,COc1ccc(NC(=O)C2CCCN(S(=O)(=O)c3cccc4nonc34)C2)c(OC)c1 (stereo not given),inactive
13,CC(=O)Nc1ccc(C=NNc2nnc(NN=Cc3ccc(NC(C)=O)cc3)c3ccccc23)cc1,inactive
14,COc1ccc(N2C(=O)CC(Sc3nnc(-c4ccccc4)o3)C2=O)cc1 (stereo not given),inactive
15,Cc1cccc(NC(=O)Nc2c(C)n(C)n(-c3ccccc3)c2=O)c1C,inactive
16,Cc1c(C=O)c2ccccn2c1C(=O)c1ccccc1Cl,inactive
17,Clc1ccc2nc(-c3ccc4c(c3)OCO4)cn2c1,inactive
18,COC(=O)c1ccc2nc(-c3ccc4c(c3)OCO4)cn2c1,inactive
19,Cc1c(/C(O)=C2/C(=O)C(=O)N(CCN3CCOCC3)C2c2ccccn2)cnn1-c1ccccc1 (stereo not given),inactive
20,CCc1cc(=O)oc2c(CNCc3c(F)cccc3Cl)c(O)ccc12,inactive
21,CS(=O)(=O)c1ccc(Sc2nc3ccccc3s2)c([N+](=O)[O-])c1,inactive
22,COc1ccccc1C(=O)NC(=O)CSc1nnc(N)s1,inactive

row,SMILES,outcome
1,COc1ccc(-c2nc(CS(=O)CC(=O)NCc3ccc(Cl)cc3)c(C)o2)cc1 (stereo not given),inactive
2,COc1ccc(S(=O)(=O)NCCc2csc(-c3cccnc3)n2)cc1,inactive
3,Cc1cccc(Cn2cc(SCC(=O)Nc3nccs3)c3ccccc32)c1,inactive
4,O=C1/C(=C/c2cccnc2)SC(=S)N1Cc1ccco1,inactive
5,CCOc1ccc(-c2nc(CSCC(=O)NCc3ccco3)c(C)o2)cc1,inactive
6,CCOC(=O)c1ccc(NC(=S)N2CCSC2c2ccc(OC)cc2)cc1 (stereo not given),inactive
7,Cc1ccc(/C=C/C(=O)C2C(=O)c3ccccc3C2=O)cc1,inactive
8,Cc1ccc(C(=O)NCCc2cccs2)cc1,inactive
9,Cc1cc(C)n(C2CCCCC2OC(=O)c2ccccc2F)n1 (stereo not given),inactive
10,CNC(=S)Nc1ccc2nc(C)c(C)nc2c1,inactive
11,Cc1cc(=O)[nH]c(N=N/C(=N/Nc2ccccc2C)c2ccccc2)n1,inactive
12,O=C(Nc1ccc(Br)cc1)C1CC(O)CN1C(=O)OCc1ccccc1 (stereo not given),inactive
13,O=C(O)CCc1nc(-c2ccc(Cl)cc2)no1,inactive
14,Cn1c(-c2ccccc2)cnc1SCC(=O)N1CCCCC1,inactive
15,O=C(N/N=C/c1cccnc1)c1cc(-c2cccs2)nc2ccccc12,inactive
16,NC(=O)c1sc2nc3c(c(-c4cccs4)c2c1N)CCCCC3,inactive
17,O=C(CN1C(=O)c2ccccc2C1=O)NNC1=NS(=O)(=O)c2ccccc21,inactive
18,COc1ccc(-n2nc(C(=O)c3cccs3)cc(-c3nc4ccccc4[nH]3)c2=N)cc1,inactive
19,O=C(Nc1nnc(N2CCCCCC2)s1)c1cc(-c2ccc(Br)cc2)on1,inactive
20,Cc1ccccc1N(C(=O)c1snc(C(N)=O)c1N)C(C(=O)NC1CCCCC1)c1ccc(O)cc1 (stereo not given),inactive
21,Cc1cc(NC(=O)c2ccc3c(c2)OCCO3)no1,inactive
22,CSc1nc2cc3c(cc2n1C(=O)c1ccc(C)cc1)OCCO3,inactive

row,SMILES,outcome
1,C/C(=N\Nc1ccc(C(F)(F)F)cc1[N+](=O)[O-])C(C)C,inactive
2,Nc1ccccc1SC1CC(=O)N(c2ccccc2Cl)C1=O (stereo not given),inactive
3,Cc1cccc(Nc2nc(Cl)ncc2F)c1C,inactive
4,Cc1ccnc(SCCn2c(N3CCN(c4ccccc4)CC3)nc3c2c(=O)[nH]c(=O)n3C)n1,inactive
5,O=C(NCCCN1CCCCC1)c1ccc2c(c1)NC(=O)c1ccccc1S2,inactive
6,COc1ccc(-c2cc3nc(-c4ccccc4)cc(N4CCCC(O)C4)n3n2)cc1 (stereo not given),inactive
7,O=C(N/C(=C/c1ccc(Br)cc1)C(=O)N1CCOCC1)c1ccc(Br)o1,inactive
8,O=C(NCCc1ccccc1)c1ccc2nccnc2c1,inactive
9,COc1cccc(-c2nc(NCc3ccccc3)c3ccccc3n2)c1O,inactive
10,O=C(Nc1ccc(Cl)c(Cl)c1)Nc1nc(-c2ccccc2)cs1,inactive
11,CCc1ccccc1N(CC(=O)NCc1ccco1)C(=O)c1snc(C(N)=O)c1N,inactive
12,CCn1c2ccccc2c2cc(NC(=O)c3ccccc3-c3ccccc3C(=O)O)ccc21,inactive
13,CCN(CC)Cc1cc(Nc2ccnc3cc(Cl)ccc23)ccc1O,inactive
14,O=S(=O)(c1ccc2c(c1)C(=NO)c1cc(S(=O)(=O)N3CCCCC3)ccc1-2)N1CCCCC1,inactive
15,Nc1nc(N)nc(-c2cc(Cl)ccc2Cl)n1,inactive
16,CCCc1cc(=O)c2c(O)ccc(OC)c2o1,inactive
17,CC1CCC(NC(=O)CC2Oc3ccccc3NC2=O)CC1 (stereo not given),inactive
18,O=S(=O)(c1ccccc1)N1CCN(c2cc(-c3ccccc3)nc3ncnn23)CC1,inactive
19,Cn1cccc1CC(=O)NNC(=S)Nc1ccccc1Cl,inactive
20,COc1ccccc1NC(=O)C(=O)N/N=C(\C)CC(=O)Nc1ccccc1C(F)(F)F,inactive
21,CC(C)(C)n1nc(-c2ccc(F)cc2)c2c(N)ncnc21,inactive
22,CCc1nnc(NC(=O)c2cc(S(=O)(=O)N3CCN(CC)CC3)ccc2Cl)s1,inactive
